# Screening results: PubChem BioAssay, several laboratories
# Only some compounds are listed: those with a hit (about 2.3% of all), similar ones and a draw of the others.
# ABHD5-PLIN5 inh – blocks binding of human ABHD5 to perilipin-5; 360,000 tested, 0.78% active; inhibition, % at 4 µM; Split G. princeps luciferase complementation, luminescence, 4 h; Q00G26+Q8WTS1; AID 602281;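 active = inhibition above the mean inhibition across every tested compound plus 3 SD, cut at about 22% in these data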;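 note: 0% = DMSO only wells and the 100% control is not disclosed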
# B2AR ag – human beta-2 adrenergic receptor agonism by FAP; response, % (test concentration not listed); 340,000 tested, 0.43% active; Am2.2-beta2AR cells, FAP receptor internalization, flow cytometry; AID 504454; P07550;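 active = response above a set limit, near 3 SD of response in nonfluorescent compounds, cut at about 42% in these data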
# m5-HT2A agonist – mouse HTR2A agonism via beta-arrestin recruitment | AID 624169 | CHO-K1 mHTR2A beta-arrestin complementation, luminescence; percent of 30 µM serotonin response | 360,000 tested, 0.66% active | activation, % at 7.6 µM | P35363;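 active = activation above a run cutoff, the mean activation of all tested compounds plus 3 SD, cut at about 14% in these data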;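 note: 0% = plate median of compound wells and 100% = 30 µM serotonin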
# Granule exo inh – lytic granule exocytosis inhibition. TALL-104 LAMP-1 surface exposure, flow cytometry; cells stimulated with thapsigargin and PMA. inhibition, % at 10 µM. 360,000 tested, 0.66% active;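 active = inhibition above about 55%, limit read from the data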
# NTR1 agonist – activates human neurotensin receptor 1. AID 493036. 330,000 tested, 0.17% active. NTR1-U2OS beta-arrestin-GFP spot imaging, agonist mode. P30989. activation, % at 20 µM;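 active = activation at or above 40% of the spot to cytoplasm intensity ratio, with at least 20 cells analyzed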;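 note: 0% = DMSO without peptide and 100% = 100 nM NTR1 peptide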
# Target sequence (P30989 whole entry, looked up): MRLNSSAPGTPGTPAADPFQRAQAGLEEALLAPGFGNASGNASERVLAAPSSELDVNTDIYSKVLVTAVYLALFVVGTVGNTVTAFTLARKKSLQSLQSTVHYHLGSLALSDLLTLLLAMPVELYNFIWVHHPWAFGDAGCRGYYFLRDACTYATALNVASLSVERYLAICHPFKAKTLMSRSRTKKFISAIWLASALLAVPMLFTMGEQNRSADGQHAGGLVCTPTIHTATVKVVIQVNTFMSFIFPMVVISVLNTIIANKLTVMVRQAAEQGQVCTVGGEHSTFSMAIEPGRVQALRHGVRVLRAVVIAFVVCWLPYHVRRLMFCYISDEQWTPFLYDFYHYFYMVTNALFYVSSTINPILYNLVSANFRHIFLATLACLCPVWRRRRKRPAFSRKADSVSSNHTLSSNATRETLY
# ABHD5-PLIN5 conf – confirmation of human ABHD5-PLIN5 interaction inhibitors; shares compounds with ABHD5-PLIN5 inh; biochemical ABHD5-PLIN5 interaction, luminescence; inhibition, % at 4 µM; 2,200 tested, 67% active; in the data active = inhibition above about 23%;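 note: 0% = DMSO vehicle wells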
# HNF4 split-luc – HNF4 split-luciferase signal hit, counter-screen | shares compounds with ABHD5-PLIN5 inh | HNF4 dimerization, luminescence, biochemical | inhibition, % at 4 µM | 2,200 tested, 77% active | AID 651674;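 active = mean inhibition across replicate wells exceeding the computed hit threshold, cut at about 13% in these data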;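 note: light from luciferase halves that rejoin when HNF4 fusion proteins dimerize; 0% = DMSO only wells and the 100% control is not given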
# OPRM1 ag – activates human mu opioid receptor in HTR2A counterscreen; activation, % at 9.3 µM; U2OS OPRM1 beta-arrestin PathHunter, luminescence; DMSO 0%, DAMGO 9.3 µM 100%; AID 624380; shares compounds with m5-HT2A agonist; 2,300 tested, 5.3% active;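 active = mean activation above the mean of DMSO-only wells plus 3 SD, cut at about 0.5% in these data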
# HTR2A ag conf – confirmation of mouse HTR2A serotonin receptor agonists; shares compounds with m5-HT2A agonist; activation, % at 7.6 µM; 2,300 tested, 19% active; AID 624381; CHO-K1 PathHunter beta-arrestin recruitment, luminescence; DMSO 0%, 30 µM serotonin 100%;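 active = mean activation across triplicates above the hit threshold derived in the original primary screen, cut at about 15% in these data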
# Granule exo CP1 – lytic granule exocytosis inhibition; shares compounds with Granule exo inh; TALL-104 cells, LAMP-1 externalization, flow cytometry; stimulated with PMA plus thapsigargin; inhibition, % at 10 µM; 1,500 tested, 11% active; AID 651954; in the data active = inhibition above about 60%;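 note: 0% = stimulated vehicle wells and 100% = unstimulated wells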
# * marks the source's active call; other numbers are inactive results; / = no result shown.
SMILES,ABHD5-PLIN5 inh,B2AR ag,m5-HT2A agonist,Granule exo inh,NTR1 agonist,ABHD5-PLIN5 conf,HNF4 split-luc,Granule exo CP1,others
Cc1ccc2nc(-c3ccc(NC(=O)CN4CCN(C(=O)c5ccco5)CC4)cc3)sc2c1,27.3*,8.8,14.5*,16.6,17.1,20.4,6.6,/,OPRM1 ag=-0.4;HTR2A ag conf=59.9*
CCCCCCn1c(=O)n2n(c1=O)[C@@H]1CN(S(=O)(=O)c3ccc(C)cc3)C[C@]1(O)[C@@H](OC(=O)NCc1ccccc1F)C2,-11.7,/,-0.3,-3.1,/,/,/,/,
CCOc1ccc(N2CC(C(=O)Nc3ccc(S(=O)(=O)Nc4nccs4)cc3)CC2=O)cc1 (configuration not stated),-3.2,1.0,-3.1,1.0,2.6,/,/,/,
Cc1ccc(OCCC(=O)OCC(=O)Nc2ccc(F)cc2)cc1,5.4,0.3,-1.9,-4.4,-0.3,/,/,/,
CC(=O)N(c1ccccc1C)C1CCCC1,-6.0,-6.3,1.5,-8.6,5.2,/,/,/,
OC[C@H]1O[C@@H](c2nc(-c3cccc4ccccc34)no2)[C@H](O)[C@@H]1O,3.0,/,-2.1,0.5,/,/,/,/,
C(=C\c1ccccc1)/CSc1nnc(-c2cnccn2)n1Cc1ccco1,36.6*,-4.8,-0.7,62.7*,0.3,18.6,28.6*,-9.1,
CCCCCCCCNC(=O)c1ccc(C)cc1,/,/,/,/,-0.1,/,/,/,
Cc1c(Cl)sn(-c2ccc(Cl)cc2)c1=O,26.1*,48.8*,17.1*,92.1*,1.0,77.5*,106.6*,/,OPRM1 ag=3.3*;HTR2A ag conf=0.2
CC(C)OC(=O)N(C)C[C@@H]1OCc2cn(nn2)CCCC(=O)N([C@@H](C)CO)C[C@H]1C,-7.1,/,-0.2,0.3,/,/,/,/,
C#CCN(C[C@@H]1[C@@H](OC(=O)NCC2CCCCC2)[C@@H](OC(=O)NCC2CCCCC2)Cn2c(=O)ccc(=O)n21)S(=O)(=O)c1ccc(C)cc1,41.8*,/,27.3*,-4.1,/,57.2*,18.3*,/,OPRM1 ag=-0.3;HTR2A ag conf=35.0*
CCOC(=O)c1ccc(NC(=O)CSCC(=O)OCC(=O)c2ccccc2)cc1,5.0,0.0,14.9*,11.5,-1.2,/,/,/,OPRM1 ag=-0.2;HTR2A ag conf=-2.9
COc1ccc(NC(=S)N(CCCN2CCCC2)Cc2cccn2Cc2ccc(Cl)cc2)cc1Cl,30.5*,24.9,-11.3,68.7*,17.8,12.6,-9.9,43.5,
CC1CC(C)CN(C(=O)c2ccc(-c3ccc([N+](=O)[O-])cc3)o2)C1 (configuration not stated),28.2*,26.5,5.5,73.9*,38.1,14.7,3.4,-11.9,
COc1ccccc1S(=O)(=O)N(C)C[C@@H]1OCc2cnnn2CCCC(=O)N([C@H](C)CO)C[C@@H]1C,-6.7,/,-2.5,-4.2,/,/,/,/,
CCOc1cc(/C=C\c2nc(O)c([N+](=O)[O-])c(=O)[nH]2)ccc1OC(C)C,2.0,-9.1,0.1,-6.3,0.0,/,/,/,
C[C@H](CO)N1C[C@H](C)[C@@H](CN(C)Cc2ccccc2)Oc2c(NC(=O)Cc3ccccc3)cccc2C1=O,9.1,2.6,-0.3,-4.0,3.8,/,/,/,
FC(F)(F)c1cccc(NC(=S)N(CCCN2CCCC2)Cc2cccn2Cc2ccc(Cl)cc2)c1,41.8*,20.5,-9.5,68.3*,27.3,12.1,-12.4,21.9,
CCS(=O)(=O)c1ncc(Cl)c(C(=O)Nc2ccc(C)cc2)n1,47.8*,0.1,-0.5,-21.4,1.0,72.3*,77.6*,/,
CCOc1ccccc1CN1CCN(Cc2[nH]c3ccccc3c2C)CC1CCO (configuration not stated),27.1*,24.3,-10.7,67.3*,0.4,6.5,-1.1,-13.0,
COc1cc(CNCCCN2CCOCC2)cc(Br)c1OCc1ccc(Cl)cc1,35.4*,38.6,-5.4,57.8*,3.8,16.9,0.9,26.5,
CCn1c2ccccc2c2cc(NC(=O)CSc3nccc(=O)[nH]3)ccc21,18.1,-2.0,-1.7,-2.7,-0.6,/,/,/,
Clc1ccc(/C=C/c2nc3ccccc3[nH]2)cc1,-0.9,-0.9,-3.6,1.9,-0.3,/,/,/,
Cc1cccc(NC(=O)COC(=O)CN2C(=O)c3ccccc3C2=O)c1C,-9.3,/,14.3,16.2,/,/,/,/,
CCc1ccc(OCC(=O)OC(C)C(=O)Nc2ccc(Cl)cn2)cc1 (configuration not stated),-0.9,0.6,-1.6,-1.1,0.6,/,/,/,
SMILES,ABHD5-PLIN5 inh,B2AR ag,m5-HT2A agonist,Granule exo inh,NTR1 agonist,ABHD5-PLIN5 conf,HNF4 split-luc,Granule exo CP1,others
CCCn1ncc(CN2CCC(N3CCC(C(=O)N4CCOCC4)CC3)CC2)c1C,9.3,3.1,3.0,-2.3,-1.1,/,/,/,
O=C(NCCc1c[nH]c2ccccc12)C(=O)Nc1cc2c3c(c1)CC(=O)N3CCC2,4.4,5.6,1.3,18.3,0.5,/,/,/,
CC1=NOC(=O)/C1=C/c1ccc(-c2ccc(Cl)cc2)o1,33.1*,65.2*,-0.9,77.9*,-1.4,99.2*,107.4*,100.9*,
O=C(C[C@H]1C[C@H]2c3cc(NS(=O)(=O)c4ccc(F)cc4)ccc3O[C@H]2[C@H](CO)O1)NCc1ccncc1,-1.3,/,-7.3,0.8,/,/,/,/,
COc1ccc(/C=C\C(=O)NCC(=O)N/N=C/c2ccc(O)cc2O)cc1,5.0,10.3,0.2,-5.3,37.3,/,/,/,
O=C(O)c1ccccc1C(=O)c1ccc(F)c(F)c1,1.5,3.8,-1.2,46.6,/,/,/,/,
O=C1CC(Sc2nnnn2-c2ccccc2)C(=O)N1c1cccc(Cl)c1 (configuration not stated),37.0*,8.0,-4.3,98.9*,1.8,62.1*,104.3*,101.0*,
N#Cc1cc(Oc2cccc3cccnc23)c(-n2nnc3ccccc32)cc1C#N,69.5*,13.0,-7.7,99.0*,14.5,13.0,50.5*,-11.1,
O=C(c1ccc(Cl)cc1)C(CN1CCCC1)c1ccccc1 (configuration not stated),48.0*,34.4,1.1,59.1*,17.5,53.0*,102.6*,-9.3,
O=C(NCc1ccc2c(c1)OCO2)c1ccccc1Cl,3.0,1.1,-3.0,10.1,-0.5,/,/,/,
CCCc1cc(CN2CCOCC2)c(O)c(CN2CCOCC2)c1O,25.5*,-0.7,-3.1,78.7*,/,63.1*,99.5*,28.5,
CCOC(=O)c1c(-c2ccc(C)o2)csc1NC(=O)COC(=O)c1cccs1,26.8*,8.4,-1.1,97.1*,17.2,10.1,27.5*,-3.9,
